Assay results reported in PubChem BioAssay (EPA / NIEHS).
Records with an inconclusive call do not appear. Active and inactive are the calls of the source. The calls were made as follows, unless noted: active = hit-call score of the fitted dose curve at least 0.9, where 1 is the maximum; inactive = score below 0.9.

Experiments:
[1] = molecular target: Estrogen-related receptor gamma (Homo sapiens) (UniProt P62508); test: ATG_ERRg_TRANS: Attagene TRANS-FACTORIAL HepG2 Assay for human Estrogen-Related Receptor gamma (ERRg) (AID 2282977; active = hit-call score of the fitted dose curve at least 0.9, where 1 is the maximum;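 also: hits increase reporter signal over DMSO so potencies reflect activators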); settings: HepG2 Attagene TRANS reporter, ERRg transactivation
Summary of the method: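 Transfect HepG2 with multiple GAL4-UAS reporter transcription units; dose chemicals 24 h; isolate RNA, reverse-transcribe with oligo(dT), PCR-amplify, label with 6-FAM, digest with HpaI; size fragments by capillary electrophoresis. DMSO serves as negative control.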

[2] = molecular target: Glucocorticoid receptor (Homo sapiens) (UniProt P04150); test: ATG_GR_TRANS: Attagene TRANS-FACTORIAL HepG2 Assay for human Glucocorticoid Receptor (GR) (AID 2282978; active = hit-call score of the fitted dose curve at least 0.9, where 1 is the maximum;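 also: activators score as hits since higher reporter transcript over DMSO is fitted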); settings: HepG2 Attagene TRANS GR reporter, mRNA transcription
Summary of the method: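 HepG2 transient transfection, multiple reporter units, GAL4-UAS under NR-GAL4 chimera control. 24 h treatment. Reporter mRNA by RT-PCR/CE fluorescence, DMSO as negative control.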

[3] = molecular target: Oxysterols receptor LXR-beta (Homo sapiens) (UniProt P55055); test: ATG_LXRb_TRANS: Attagene TRANS-FACTORIAL HepG2 Assay for human Liver X Receptor beta (LXRb) (AID 2282981; active = hit-call score of the fitted dose curve at least 0.9, where 1 is the maximum); settings: HepG2 Attagene TRANS GAL4-LXRb reporter, mRNA
Summary of the method: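 HepG2 cells transiently transfected with GAL4-UAS reporter units for chimeric NR-Gal4 proteins, dosed for 24 h. Reporter transcripts measured by RT-PCR and capillary electrophoresis; gain-of-signal fitting relative to DMSO.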

[4] = ATG_M_06_TRANS: Attagene TRANS-FACTORIAL HepG2 Assay for M06 Transcription Factor (Internal Marker) (AID 2282983; active = hit-call score of the fitted dose curve at least 0.9, where 1 is the maximum;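 also: reporter transcript level by RT-PCR then capillary electrophoresis fluorescence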); settings: HepG2 Attagene TRANS M06 internal marker reporter
Summary of the method: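 Measured by capillary electrophoresis of fluorescently labelled RT-PCR products, this endpoint reflects reporter mRNA in HepG2 cells harbouring exogenous NR-GAL4 reporter constructs after 24 h exposure, with DMSO as baseline.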

[5] = molecular target: Nuclear receptor subfamily 4 group A member 2 (Homo sapiens) (UniProt P43354); test: ATG_NURR1_TRANS: Attagene TRANS-FACTORIAL HepG2 Assay for human Nuclear Receptor Related Protein 1 (NURR1) (AID 2282985; active = hit-call score of the fitted dose curve at least 0.9, where 1 is the maximum); settings: HepG2 Attagene TRANS reporter, mRNA readout
Summary of the method: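 HepG2 cells transiently transfected with NURR1-Gal4 chimera and GAL4-UAS reporter units; after 24 hr compound exposure, reporter mRNA quantified by RT-PCR and capillary electrophoresis; gain of signal fitted against DMSO.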

[6] = molecular target: Transcriptional activator Myb (Homo sapiens) (UniProt P10242); test: ATG_Myb_CIS: Attagene CIS-FACTORIAL HepG2 Assay for human Myeloblastosis (Myb) Proto-Oncogene Transcription Factor (AID 2282986); settings: HepG2 Attagene CIS-FACTORIAL Myb reporter transcription; actives raise or lower the signal
Summary of the method: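 Multiplexed cis-reporter system in HepG2: transient transfection, 24 h treatment, mRNA readout by RT-PCR and capillary electrophoresis. Both increases and decreases are scored versus DMSO negative control.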

[7] = molecular target: Nuclear respiratory factor 1 (Homo sapiens) (UniProt Q16656); test: ATG_NRF1_CIS: Attagene CIS-FACTORIAL HepG2 Assay for human Nuclear Respiratory Factor 1 (NRF1) Orphan Gene (AID 2282987); settings: HepG2 NRF1 cis-element reporter, Attagene multiplex; actives raise or lower the signal
Summary of the method: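 Endogenous factor activity was captured via cis-element-driven reporter transcripts in HepG2 cells. Following 24 h chemical treatment, transcripts were quantified by RT-PCR and capillary electrophoresis.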

[8] = ATG_NFI_CIS: Attagene CIS-FACTORIAL HepG2 Assay for human Nuclear Factor I (NFI) (AID 2282989); settings: HepG2 cis-regulatory reporter, NFI response element transcription; actives raise or lower the signal
Summary of the method: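 Transfected HepG2 liver cells, exposed 24 h, supplied total RNA for oligo(dT) reverse transcription and reporter-specific PCR. Labelled, HpaI-cut fragments were sized by capillary electrophoresis; DMSO set the baseline for bidirectional fitting.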

[9] = molecular target: Myc proto-oncogene protein (Homo sapiens) (UniProt P01106); test: ATG_Myc_CIS: Attagene CIS-FACTORIAL HepG2 Assay for human Myelocytomatosis (Myc) Proto-Oncogene Transcription Factor (AID 2282990); settings: HepG2, Attagene cis-reporter transcription factor activity; actives raise or lower the signal
Summary of the method: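 Fluorescence intensity of reporter-specific cDNA fragments, separated by capillary electrophoresis, gives the signal. Transfected HepG2 cells carrying cis-promoter reporter constructs are incubated with compound for 24 h; DMSO serves as baseline.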

[10] = ATG_NF_kB_CIS: Attagene CIS-FACTORIAL HepG2 Assay for human Nuclear Factor Kappa B (NF-kB) (AID 2282991); settings: HepG2 Attagene cis-factorial NF-kB reporter mRNA; actives raise or lower the signal
Summary of the method: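 After 24 h compound incubation, transfected HepG2 cells yield total RNA; reporter cDNA is PCR-amplified, end-labelled with 6-FAM, HpaI-digested and analysed on a genetic analyser. Endogenous factor activity, DMSO-referenced bidirectional fit.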

[11] = ATG_NRF2_ARE_CIS: Attagene CIS-FACTORIAL HepG2 Assay for human Nuclear Factor Erythroid 2 Related Factor 2 (NFR2) response to Antioxidant Response Elements (ARE) (AID 2282992); settings: HepG2 Attagene ARE/NRF2 reporter, transcription factor activity; actives raise or lower the signal;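 as to AC50: reporter mRNA level measured by RT-PCR and capillary electrophoresis fluorescence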
Summary of the method: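 Transient MRTU transfection of HepG2; 24 h compound exposure; TriZol RNA, RT with oligo(dT), PCR, 6-FAM primer extension, HpaI cut, CE. Bidirectional fit vs DMSO.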

[12] = ATG_Oct_MLP_CIS: Attagene CIS-FACTORIAL HepG2 Assay for human Octamer-Binding Transcription Factor (Oct) (AID 2282993); settings: HepG2 Attagene cis-factorial Oct reporter, mRNA; actives raise or lower the signal
Summary of the method: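 Using HepG2 cells bearing transfected cis-reporter constructs, mRNA induction was read after 24 h by fluorescent RT-PCR and capillary electrophoresis, with DMSO defining baseline for gain- or loss-of-signal fits.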

[13] = molecular target: Cellular tumor antigen p53 (Homo sapiens) (UniProt P04637); test: ATG_p53_CIS: Attagene CIS-FACTORIAL HepG2 Assay for human p53 Transcription Factor (AID 2282994); settings: HepG2 p53 cis-element reporter, Attagene mRNA; actives raise or lower the signal
Summary of the method: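 HepG2, transient MRTU transfection (cis promoter elements, endogenous TFs); 24 h dosing; RNA isolation, RT-PCR, 6-FAM primer extension, HpaI digest, CE fluorescence; bidirectional fit vs DMSO.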

[14] = BSK_3C_TissueFactor: BioMAP Diversity Plus: 3C Assay for Tissue Factor Biomarker Activity (AID 2282997); settings: BioMAP 3C HUVEC, tissue factor biomarker readout; actives raise or lower the signal
Summary of the method: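 Values derive from bidirectional curve fitting against DMSO of Tissue Factor ELISA signals, taken 24 h after dosing primary human umbilical vein endothelial cells.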

[15] = BSK_3C_uPAR: BioMAP Diversity Plus: 3C Assay for Urokinase-type plasminogen activator receptor (uPAR) Biomarker Activity (AID 2282998); settings: BioMAP 3C HUVEC, uPAR biomarker ELISA; actives raise or lower the signal
Summary of the method: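 In this endothelial cell-based assay, human umbilical vein primary cells were treated with chemicals and harvested at 24 h. uPAR was quantified using ELISA, with gains or losses fitted relative to DMSO controls.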

[16] = BSK_3C_VCAM1: BioMAP Diversity Plus: 3C Assay for Vascular cell adhesion molecule 1 (VCAM1) Biomarker Activity (AID 2282999); settings: BioMAP 3C HUVEC, VCAM1 ELISA, cytokine-stimulated; actives raise or lower the signal
Summary of the method: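 Human umbilical vein endothelial cells (3C system), biomarker read by ELISA 24 h after dosing; bidirectional fit against DMSO baseline. Cytotoxicity tracked by SRB total-protein staining in parallel cultures at biomarker time.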

[17] = BSK_4H_Eotaxin3: BioMAP Diversity Plus: 4H Assay for Eotaxin 3 Biomarker Activity (AID 2283000); settings: primary human endothelial cells (HUVEC); actives raise or lower the signal
Summary of the method: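 Endothelial primary cells (human umbilical vein) exposed to compound for 24 h. ELISA detection of Eotaxin-3.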

[18] = molecular target: Oxysterols receptor LXR-alpha (Homo sapiens) (UniProt Q13133); test: ATG_LXRa_TRANS: Attagene TRANS-FACTORIAL HepG2 Assay for human Liver X Receptor alpha (LXRa) (AID 2282980; active = hit-call score of the fitted dose curve at least 0.9, where 1 is the maximum); settings: HepG2 Attagene TRANS reporter, LXRa transactivation
Summary of the method: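 Transient HepG2 transfectants, 24 h dosing, RT-PCR/CE mRNA reporter quantitation; gain-of-signal vs DMSO.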

[19] = ATG_M_32_TRANS: Attagene TRANS-FACTORIAL HepG2 Assay for M32 Transcription Factor (Internal Marker) (AID 2282984; active = hit-call score of the fitted dose curve at least 0.9, where 1 is the maximum;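 also: transcript level of a background control reporter unit measured by RT-PCR and capillary electrophoresis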); settings: HepG2 Attagene TRANS M32 internal marker reporter
Summary of the method: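 HepG2 cells transiently transfected with GAL4-UAS reporter units, dosed for 24 hours. Reporter mRNA quantified by RT-PCR, 6-FAM labelling, HpaI digestion and capillary electrophoresis; internal-marker signal fitted upward relative to DMSO.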

[20] = molecular target: Bile acid receptor (Homo sapiens) (UniProt Q96RI1); test: ATG_FXR_TRANS: Attagene TRANS-FACTORIAL HepG2 Assay for Farnesoid X Receptor (FXR) (AID 2282979; active = hit-call score of the fitted dose curve at least 0.9, where 1 is the maximum;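 also: hits raise reporter mRNA above DMSO so AC50 marks FXR activation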); settings: HepG2 Attagene TRANS FXR-GAL4 reporter transcription
Summary of the method: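 Chimeric FXR-GAL4 activity in transiently transfected human HepG2 liver cells is scored as induction of reporter mRNA after 24 h of dosing. Detection uses RT-PCR with fluorescent labelling and capillary electrophoresis, with DMSO serving as baseline.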

Measured: AC50

Chain of Estrogen-related receptor gamma (Homo sapiens) (P62508 whole entry, looked up, the tested form may be a part): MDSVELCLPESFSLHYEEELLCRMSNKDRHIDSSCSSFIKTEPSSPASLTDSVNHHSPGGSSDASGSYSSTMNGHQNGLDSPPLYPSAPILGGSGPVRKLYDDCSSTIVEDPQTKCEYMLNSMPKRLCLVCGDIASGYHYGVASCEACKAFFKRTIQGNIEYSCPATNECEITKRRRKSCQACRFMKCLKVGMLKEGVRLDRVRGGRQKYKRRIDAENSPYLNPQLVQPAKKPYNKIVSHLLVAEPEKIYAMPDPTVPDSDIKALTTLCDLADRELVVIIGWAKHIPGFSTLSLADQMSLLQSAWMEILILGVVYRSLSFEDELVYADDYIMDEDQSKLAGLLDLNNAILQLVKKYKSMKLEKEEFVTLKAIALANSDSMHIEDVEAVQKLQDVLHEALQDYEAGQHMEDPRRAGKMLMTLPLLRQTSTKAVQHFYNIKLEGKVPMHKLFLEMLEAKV
Chain of Nuclear receptor subfamily 4 group A member 2 (Homo sapiens) (P43354 whole entry, looked up, the tested form may be a part): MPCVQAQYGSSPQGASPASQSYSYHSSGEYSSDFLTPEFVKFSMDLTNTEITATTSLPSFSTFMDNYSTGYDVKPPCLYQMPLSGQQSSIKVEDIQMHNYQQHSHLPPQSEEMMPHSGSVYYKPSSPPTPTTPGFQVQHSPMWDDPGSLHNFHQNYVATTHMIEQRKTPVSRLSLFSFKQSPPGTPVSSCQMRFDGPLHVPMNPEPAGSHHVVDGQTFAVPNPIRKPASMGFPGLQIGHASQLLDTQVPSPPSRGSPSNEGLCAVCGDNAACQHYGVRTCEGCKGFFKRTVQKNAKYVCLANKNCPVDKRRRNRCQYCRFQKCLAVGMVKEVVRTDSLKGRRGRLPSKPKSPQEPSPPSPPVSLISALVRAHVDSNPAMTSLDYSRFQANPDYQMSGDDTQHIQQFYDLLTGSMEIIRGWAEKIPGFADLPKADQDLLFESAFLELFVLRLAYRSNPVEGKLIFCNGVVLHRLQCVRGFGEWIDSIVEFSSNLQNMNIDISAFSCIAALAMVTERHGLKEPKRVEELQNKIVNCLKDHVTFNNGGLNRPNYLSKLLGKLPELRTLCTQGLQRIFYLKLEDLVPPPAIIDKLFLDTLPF
Chain of Bile acid receptor (Homo sapiens) (Q96RI1 whole entry, looked up, the tested form may be a part): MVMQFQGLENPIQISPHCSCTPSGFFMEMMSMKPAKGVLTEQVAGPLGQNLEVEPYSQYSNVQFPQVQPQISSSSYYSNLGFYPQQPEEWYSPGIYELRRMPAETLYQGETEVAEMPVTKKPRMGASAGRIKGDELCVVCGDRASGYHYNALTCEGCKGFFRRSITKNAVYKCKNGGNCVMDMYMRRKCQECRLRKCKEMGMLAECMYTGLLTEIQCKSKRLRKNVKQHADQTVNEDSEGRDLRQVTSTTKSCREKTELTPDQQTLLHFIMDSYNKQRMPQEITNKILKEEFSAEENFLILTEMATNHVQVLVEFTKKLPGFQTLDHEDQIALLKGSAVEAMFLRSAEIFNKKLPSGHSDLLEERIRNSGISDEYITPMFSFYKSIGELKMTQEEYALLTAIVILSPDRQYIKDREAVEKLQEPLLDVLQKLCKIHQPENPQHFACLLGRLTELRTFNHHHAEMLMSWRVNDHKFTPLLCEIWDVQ
Chain of Glucocorticoid receptor (Homo sapiens) (P04150 whole entry, looked up, the tested form may be a part): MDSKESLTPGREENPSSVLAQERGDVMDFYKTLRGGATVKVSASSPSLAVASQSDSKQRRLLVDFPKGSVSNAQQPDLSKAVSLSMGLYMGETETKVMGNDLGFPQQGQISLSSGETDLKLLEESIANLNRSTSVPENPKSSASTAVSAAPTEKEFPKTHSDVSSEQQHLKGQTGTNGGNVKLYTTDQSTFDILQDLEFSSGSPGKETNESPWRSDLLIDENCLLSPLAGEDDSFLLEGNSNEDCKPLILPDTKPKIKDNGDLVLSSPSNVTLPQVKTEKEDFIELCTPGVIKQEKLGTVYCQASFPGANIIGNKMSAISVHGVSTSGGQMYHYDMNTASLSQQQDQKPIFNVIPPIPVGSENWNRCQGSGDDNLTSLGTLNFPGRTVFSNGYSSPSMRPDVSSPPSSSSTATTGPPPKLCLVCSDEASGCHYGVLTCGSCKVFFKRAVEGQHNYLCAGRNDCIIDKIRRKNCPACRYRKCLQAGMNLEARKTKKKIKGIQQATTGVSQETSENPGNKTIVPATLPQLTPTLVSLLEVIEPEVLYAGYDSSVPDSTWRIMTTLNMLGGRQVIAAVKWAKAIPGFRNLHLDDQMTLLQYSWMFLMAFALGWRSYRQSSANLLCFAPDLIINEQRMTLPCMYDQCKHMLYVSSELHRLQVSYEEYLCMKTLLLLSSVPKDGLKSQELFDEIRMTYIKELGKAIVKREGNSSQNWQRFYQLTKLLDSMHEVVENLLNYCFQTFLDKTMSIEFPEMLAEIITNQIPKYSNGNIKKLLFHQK
Chain of Oxysterols receptor LXR-alpha (Homo sapiens) (Q13133 whole entry, looked up): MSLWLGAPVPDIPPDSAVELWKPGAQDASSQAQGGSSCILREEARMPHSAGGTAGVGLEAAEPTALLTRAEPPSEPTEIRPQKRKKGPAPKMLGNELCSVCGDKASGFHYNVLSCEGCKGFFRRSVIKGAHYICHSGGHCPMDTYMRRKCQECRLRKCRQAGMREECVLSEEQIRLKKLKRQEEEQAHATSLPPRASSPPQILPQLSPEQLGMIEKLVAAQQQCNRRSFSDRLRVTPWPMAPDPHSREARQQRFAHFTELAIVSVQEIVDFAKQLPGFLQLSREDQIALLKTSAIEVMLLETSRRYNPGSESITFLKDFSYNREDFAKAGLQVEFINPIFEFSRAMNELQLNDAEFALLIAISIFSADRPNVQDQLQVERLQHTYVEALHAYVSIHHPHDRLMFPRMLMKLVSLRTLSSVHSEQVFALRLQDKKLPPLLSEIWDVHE
Chain of Myc proto-oncogene protein (Homo sapiens) (P01106 whole entry, looked up, the tested form may be a part): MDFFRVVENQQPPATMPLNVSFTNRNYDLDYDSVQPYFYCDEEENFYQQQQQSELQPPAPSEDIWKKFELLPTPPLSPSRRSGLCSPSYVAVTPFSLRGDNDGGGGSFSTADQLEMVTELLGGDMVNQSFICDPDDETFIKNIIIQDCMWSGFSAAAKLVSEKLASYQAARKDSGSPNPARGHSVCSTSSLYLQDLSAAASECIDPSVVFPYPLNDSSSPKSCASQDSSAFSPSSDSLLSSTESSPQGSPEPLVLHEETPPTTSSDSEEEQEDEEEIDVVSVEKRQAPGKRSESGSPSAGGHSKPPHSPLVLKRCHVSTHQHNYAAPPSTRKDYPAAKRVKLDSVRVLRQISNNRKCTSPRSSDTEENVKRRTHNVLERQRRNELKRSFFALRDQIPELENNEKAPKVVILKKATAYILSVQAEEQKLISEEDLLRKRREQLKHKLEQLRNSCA
Chain of Nuclear respiratory factor 1 (Homo sapiens) (Q16656 whole entry, looked up): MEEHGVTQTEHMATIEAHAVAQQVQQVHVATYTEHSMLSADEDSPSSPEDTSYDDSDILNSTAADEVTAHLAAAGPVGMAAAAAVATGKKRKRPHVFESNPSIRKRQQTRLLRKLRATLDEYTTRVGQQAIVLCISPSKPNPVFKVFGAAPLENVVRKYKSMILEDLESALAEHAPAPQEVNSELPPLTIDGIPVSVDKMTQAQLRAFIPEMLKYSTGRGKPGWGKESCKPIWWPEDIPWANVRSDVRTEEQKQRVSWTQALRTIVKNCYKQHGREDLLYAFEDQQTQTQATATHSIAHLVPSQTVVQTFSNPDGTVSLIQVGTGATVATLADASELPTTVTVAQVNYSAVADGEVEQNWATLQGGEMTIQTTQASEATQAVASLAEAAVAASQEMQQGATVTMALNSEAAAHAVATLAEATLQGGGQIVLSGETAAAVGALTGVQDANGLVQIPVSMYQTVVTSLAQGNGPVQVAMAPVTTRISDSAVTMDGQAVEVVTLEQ
Chain of Cellular tumor antigen p53 (Homo sapiens) (P04637 whole entry, looked up): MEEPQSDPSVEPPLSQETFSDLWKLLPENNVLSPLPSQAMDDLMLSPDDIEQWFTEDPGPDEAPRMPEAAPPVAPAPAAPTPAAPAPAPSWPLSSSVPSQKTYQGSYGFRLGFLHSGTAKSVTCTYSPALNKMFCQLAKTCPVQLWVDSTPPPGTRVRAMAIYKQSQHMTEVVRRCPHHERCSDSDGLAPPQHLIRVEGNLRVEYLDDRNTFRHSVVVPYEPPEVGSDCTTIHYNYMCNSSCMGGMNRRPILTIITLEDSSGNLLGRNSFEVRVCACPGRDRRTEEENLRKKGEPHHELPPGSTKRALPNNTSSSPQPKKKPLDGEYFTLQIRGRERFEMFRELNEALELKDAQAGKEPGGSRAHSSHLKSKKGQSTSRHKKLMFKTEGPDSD
Chain of Oxysterols receptor LXR-beta (Homo sapiens) (P55055 whole entry, looked up, the tested form may be a part): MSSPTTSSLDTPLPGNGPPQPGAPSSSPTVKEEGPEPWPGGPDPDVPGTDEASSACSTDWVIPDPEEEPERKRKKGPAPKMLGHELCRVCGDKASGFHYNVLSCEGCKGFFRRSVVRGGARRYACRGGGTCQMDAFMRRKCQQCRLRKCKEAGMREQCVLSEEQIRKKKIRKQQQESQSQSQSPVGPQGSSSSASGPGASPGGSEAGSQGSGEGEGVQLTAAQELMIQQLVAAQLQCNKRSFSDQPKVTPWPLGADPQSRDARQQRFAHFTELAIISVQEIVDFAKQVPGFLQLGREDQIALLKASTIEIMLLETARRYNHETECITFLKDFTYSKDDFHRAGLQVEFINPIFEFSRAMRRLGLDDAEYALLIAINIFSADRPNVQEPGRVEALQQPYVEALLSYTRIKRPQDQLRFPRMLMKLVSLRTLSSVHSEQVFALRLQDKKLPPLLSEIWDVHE

Cc1ccc(C(C)C)c(O)c1
active: [11] 100 µM | [14] 1.38 µM
not listed: [18] | [19] | [20]
inactive: all other assays above

Cc1ccc2ncccc2c1
not listed: [3] | [5] | [7] | [9] | [18] | [19] | [20]
inactive: all other assays above

CCCCCCCCCCCCCCCC
not listed: [2] | [5] | [9] | [10] | [20]
inactive: all other assays above

COCCOC[C@H](CC1(C(=O)NC2CCC(C(=O)O)CC2)CCCC1)C(=O)Oc1ccc2c(c1)CCC2 (some centres not stated)
not listed: [6] | [7] | [9] | [10] | [18] | [19] | [20]
inactive: all other assays above

Nc1nc(N)c2nc(CNc3ccc(C(=O)N[C@@H](CCC(=O)O)C(=O)O)cc3)cnc2n1
not listed: [6] | [18] | [19]
inactive: all other assays above

Cc1cc(NC(=O)C(=O)O)cc(C)c1Oc1ccc(O)c2c1CCC2
not listed: [9] | [10] | [18]
inactive: all other assays above

Clc1cc(Cl)c(Cl)cc1Cl
active: [14] 6.33 µM
not listed: [3] | [7] | [9] | [18] | [19] | [20]
inactive: all other assays above

COc1cc(/C=C/C(=O)CC(=O)/C=C/c2ccc(O)c(OC)c2)ccc1O
active: [8] 33.4 µM | [10] 33.4 µM | [11] 8.71 µM | [12] 33.4 µM | [13] 50.2 µM
inactive: [1] | [18] | [3] | [4] | [19] | [5] | [7] | [9]

COc1cc(S(=O)(=O)O)c(C)cc1N=Nc1c(O)ccc2cc(S(=O)(=O)O)ccc12
not listed: [1] | [3] | [9] | [10] | [18] | [19]
inactive: all other assays above

Cc1cccc(C)c1O
not listed: [2] | [3] | [7] | [18] | [20]
inactive: all other assays above

Cc1nc(-c2ccc3c(c2)CCN(CCC2CCC(NC(=O)/C=C/c4ccc(F)cc4)CC2)CC3)no1 (configuration not stated)
active: [16] 12.8 µM | [17] 12.9 µM
not listed: [1] | [3] | [5] | [7] | [18] | [19]
inactive: all other assays above

COc1cccc2c1C(=O)c1c(O)c3c(c(O)c1C2=O)C[C@@](O)(C(=O)CO)C[C@@H]3O[C@H]1C[C@H](N)[C@H](O)[C@H](C)O1
active: [9] 2.48 µM | [10] 0.653 µM | [11] 1.56 µM | [12] 0.719 µM | [13] 2.24 µM
inactive: [1] | [18] | [3] | [6] | [8]

C=CCc1ccc(O)c(OC)c1
active: [11] 27 µM
not listed: [2] | [3] | [4] | [5] | [10] | [18] | [19] | [20]
inactive: all other assays above

CCCCCCOCCO
not listed: [1] | [20]
inactive: all other assays above

Cc1ccc(N(C)C)cc1
not listed: [1] | [3] | [5] | [18] | [20]
inactive: all other assays above
